Experiment [1] concerns the target rat Corticotropin Releasing Factor Receptor (CRF), Crhr1 (gene 58959) (UniProt P35353). Kind of experiment: NVS_GPCR_rCRF: NovaScreen (NVS) G Protein-Coupled Receptor Assay for rat Corticotropin Releasing Factor Receptor (CRF) (AID 2283300). The protocol: NVS_GPCR_rCRF is a biochemical, single-readout assay that uses extracted gene-proteins from Rat cortical membranes in a tissue-based cell-free assay. Measurements were taken 2 hours after chemical dosing in a 96-well plate.NVS_GPCR_rCRF is one of one assay component(s) measured or calculated from the NVS_GPCR_rCRF assay. It is designed to make measurements of radioligand binding, a form of binding reporter, as detected with scintillation counting signals by […] radiodetection technology.Data from the assay component NVS_GPCR_rCRF was analyzed into 1 assay endpoint. This assay endpoint, NVS_GPCR_rCRF, was analyzed in the positive analysis fitting direction relative to DMSO as the negative control and baseline of activity. […] Furthermore, this assay endpoint can be referred to as a primary readout, because the performed assay has only produced 1 assay endpoint. […]
Binding assays used specific radioligands (tritiated, iodinated) with non-radioactive competitive displacement ligands in agonist or antagonist protocols (as indicated) and various reference compounds and inhibitors to titrate specific binding to receptors and transporters. Most enzyme assays (CYPs, kinases, phosphatases, proteases, HDACs) used recombinant protein and specific substrates (fluorescence mostly, some colorimetric and radioactive) and inhibitors, followed by a biochemical separation of substrate and product. […]

The target in experiment [2] is human Neonicotinoid receptor (NNR), CHRNA2 (gene 1135) (UniProt Q15822). Kind of experiment: NVS_LGIC_hNNR_NBungSens: NovaScreen (NVS) Ligand-Gated Ion Channel Assay for human Neonicotinoid receptor (NNR) (AID 2283313). In a few lines: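 Compounds first screened in duplicate at 25 uM, then actives re-tested in single-replicate dose series up to 50 uM. Binding measured as displacement of specific radioligand from neuroblastoma membrane receptors after 2 h, scintillation read on filters.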
Chain of human Neonicotinoid receptor (NNR), CHRNA2 (gene 1135) (Q15822 whole entry, looked up): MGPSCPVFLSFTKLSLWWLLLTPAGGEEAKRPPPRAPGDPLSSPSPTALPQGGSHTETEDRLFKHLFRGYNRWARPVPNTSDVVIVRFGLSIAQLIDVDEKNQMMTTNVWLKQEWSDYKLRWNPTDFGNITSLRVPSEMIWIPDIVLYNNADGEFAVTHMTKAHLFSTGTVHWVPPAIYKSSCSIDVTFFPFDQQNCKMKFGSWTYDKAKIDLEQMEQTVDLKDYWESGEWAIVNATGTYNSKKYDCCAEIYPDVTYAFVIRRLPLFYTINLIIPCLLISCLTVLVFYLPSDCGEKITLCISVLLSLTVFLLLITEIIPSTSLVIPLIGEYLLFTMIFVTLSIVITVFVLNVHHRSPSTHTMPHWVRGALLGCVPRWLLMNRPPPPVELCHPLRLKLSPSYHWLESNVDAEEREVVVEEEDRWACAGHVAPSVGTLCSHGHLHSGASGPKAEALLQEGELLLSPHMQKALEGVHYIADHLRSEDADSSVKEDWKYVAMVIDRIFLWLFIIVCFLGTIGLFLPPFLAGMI

In experiment [3] the target is rat Neonicotinoid receptor (NNR), Chrna7 (gene 25302) (UniProt Q05941). Nature of the experiment: NVS_LGIC_rNNR_BungSens: NovaScreen (NVS) Ligand-Gated Ion Channel Assay for rat Neonicotinoid receptor (NNR) (AID 2283315). In a few lines: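 Rat cortical membrane preparation incubated 2.5 h with tritiated or iodinated radioligand and test chemical. Bound radioactivity was filtered and counted by scintillation, and displacement was analysed against DMSO.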
Chain of rat Neonicotinoid receptor (NNR), Chrna7 (gene 25302) (Q05941 whole entry, looked up): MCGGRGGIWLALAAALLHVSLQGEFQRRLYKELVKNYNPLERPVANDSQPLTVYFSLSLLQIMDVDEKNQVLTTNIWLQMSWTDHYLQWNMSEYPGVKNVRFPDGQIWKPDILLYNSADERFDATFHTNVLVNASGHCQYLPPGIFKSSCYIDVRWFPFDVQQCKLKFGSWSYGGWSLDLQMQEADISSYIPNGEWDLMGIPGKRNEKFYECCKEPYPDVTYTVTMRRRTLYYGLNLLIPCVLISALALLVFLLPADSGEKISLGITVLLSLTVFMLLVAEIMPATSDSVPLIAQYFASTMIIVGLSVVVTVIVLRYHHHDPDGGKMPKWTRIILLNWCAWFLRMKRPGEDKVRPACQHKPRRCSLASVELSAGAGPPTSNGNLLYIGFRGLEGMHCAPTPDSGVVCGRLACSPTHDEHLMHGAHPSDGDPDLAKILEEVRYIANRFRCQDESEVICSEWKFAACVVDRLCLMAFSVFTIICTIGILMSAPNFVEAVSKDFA

Experiment [4] concerns the target rat Vasopressin 1 Receptor (V1), Avpr1a (gene 25107) (UniProt P30560). Kind of experiment: NVS_GPCR_rV1: NovaScreen (NVS) G Protein-Coupled Receptor Assay for rat Vasopressin 1 Receptor (V1) (AID 2283316). In a few lines: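 Concentration-response up to 50 uM for chemicals passing a threshold such as 30% inhibition in an initial duplicate 25 uM screen. Displacement of radioligand from rat liver membranes measured after 1.5 h by filtration and scintillation.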

SMILES strings stand for the structures. Inconclusive results are not listed. Activity calls are given as the source filed them. How the source made its calls: active means hit-call score of the fitted dose curve at least 0.9, where 1 is the maximum; inconclusive means response in the unintended direction; inactive means score below 0.9.

Chain of rat Corticotropin Releasing Factor Receptor (CRF), Crhr1 (gene 58959) (P35353 whole entry, looked up): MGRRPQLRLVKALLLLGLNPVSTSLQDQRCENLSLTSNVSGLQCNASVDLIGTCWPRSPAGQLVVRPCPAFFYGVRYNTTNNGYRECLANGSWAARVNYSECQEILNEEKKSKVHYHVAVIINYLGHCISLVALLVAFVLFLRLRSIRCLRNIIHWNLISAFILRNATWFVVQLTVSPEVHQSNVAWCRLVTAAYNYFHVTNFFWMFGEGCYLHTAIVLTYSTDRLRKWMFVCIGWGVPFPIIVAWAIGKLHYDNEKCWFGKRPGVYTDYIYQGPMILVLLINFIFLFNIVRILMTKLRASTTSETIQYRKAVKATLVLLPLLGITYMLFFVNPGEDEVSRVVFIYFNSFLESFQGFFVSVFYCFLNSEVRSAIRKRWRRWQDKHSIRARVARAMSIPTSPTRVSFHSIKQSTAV
Chain of rat Vasopressin 1 Receptor (V1), Avpr1a (gene 25107) (P30560 whole entry, looked up): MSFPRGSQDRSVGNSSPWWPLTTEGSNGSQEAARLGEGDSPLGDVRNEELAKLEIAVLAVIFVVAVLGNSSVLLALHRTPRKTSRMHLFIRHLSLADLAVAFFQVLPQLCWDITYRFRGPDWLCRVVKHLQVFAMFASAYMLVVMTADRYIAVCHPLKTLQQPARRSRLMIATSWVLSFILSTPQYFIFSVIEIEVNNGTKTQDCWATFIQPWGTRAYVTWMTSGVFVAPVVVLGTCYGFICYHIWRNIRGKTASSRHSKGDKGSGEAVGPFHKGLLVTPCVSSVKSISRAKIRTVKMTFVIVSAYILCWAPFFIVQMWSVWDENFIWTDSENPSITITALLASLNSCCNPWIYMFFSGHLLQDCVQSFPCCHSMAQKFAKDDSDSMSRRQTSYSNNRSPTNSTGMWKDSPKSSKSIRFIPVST

What is called AC50 is the midpoint of the concentration-response curve, whichever way the signal moves. As to `CCC[CH2][Sn]([Cl])([CH2]CCC)[CH2]CCC`, the concentration at half-maximal activity (AC50) in experiment [1] is 3.75 µM (active).

Regarding `COC(=O)c1ccccc1N`, the compound was classed as inactive in experiment [1]. On to `O=C(Oc1ccc(Br)cc1)N1CCN2CCC1CC2`, for which, in experiment [2], the AC50 was 8.47 µM (active). For `CCOC(=O)[C@]1(c2ccccc2)Oc2ccccc2[C@@H]1N`, the outcome in experiment [2] was inactive. Also, the concentration at half-maximal activity (AC50) in experiment [3] was 25 µM (active).

Take `C1=Cc2cccc3cccc1c23`: in experiment [4], the AC50 is 1.11 µM (active).

The values are drawn from PubChem BioAssay (EPA / NIEHS).
